# Wnt bcat act: activators of Wnt/beta-catenin signaling. Wnt/beta-catenin reporter cell assay, activator, plate reader. activation, % at 9.35 µM. actives 1.2% (n = 300,000). AID 743398; in the data active = activation above about 30%, passing the limit was not always enough; inconclusive = no clear call, values can overlap the other calls;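 note: 0% = neutral control wells and 100% = positive control wells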
# N-glyco inh: blocks N-linked glycosylation in D54 reporter cells; D54 ERlucT glycosylation luciferase reporter, 24 h; percent of 100 nM tunicamycin response; reporter increase, % at 12.5 µM; actives 0.23% (n = 360,000); AID 588692;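 active = mean luciferase reporter signal, scaled so untreated is 0 and the glycosylation-blocking control 100, at or above a set limit in every replicate; inconclusive = mean reaches the limit but not every replicate does; inactive = mean below the limit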;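 note: luciferase carries N-glycosylation sites so blocking glycosylation raises the light; 0% = median of neutral control wells and 100% = median of 100 nM tunicamycin wells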
# TRPM1 prom inh: MITF TRPM1 promoter inhibition in SK-MEL-5 cells | SK-MEL-5 TRPM1 promoter luciferase, 24 h | inhibition, % at 12.5 µM | actives 0.83% (n = 330,000);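 active = mean inhibition across replicates of 60% or more, whatever share of single replicates reaches that level; inconclusive = some that reach 60%, reason not given; inactive = mean inhibition across replicates below 60%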
# NSD2 inh: inhibitors of human histone methyltransferase NSD2; O96028; NSD2 peptide methylation, AlphaScreen, 120 min; inhibition, % at 12.5 µM; actives 0.54% (n = 310,000); AID 743445; in the data active = inhibition above about 50%
# PfHsp90 set2: growth inhibition of yeast expressing Plasmodium Hsp90 | inhibition, % at 9.4 µM | actives 0.32% (n = 310,000) | S. cerevisiae expressing PfHsp90, BacTiter-Glo ATP, 48 h; yeast lacking PDR1 and PDR3 efflux regulators;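 active = every replicate shows inhibition above about 80%, whatever the replicate mean, limit read from the data; inconclusive = mean inhibition reaches the set limit but some replicate falls short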;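 note: 0% = DMSO neutral controls and 100% = 20 µM radicicol positive controls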
# MITF TRPM1 HTS: increases MITF-driven TRPM1 promoter luciferase signal. actives 0.75% (n = 300,000). AID 588334. SK-MEL-5 TRPM1-promoter luciferase, 24 h; % of positive control, neutral wells = 0. activation, % at 12.5 µM;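 active = mean activation of at least 80% with every replicate also reaching 80%; inconclusive = mean reaches 80% but some replicate falls short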;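 note: 0% = neutral control wells and 100% = parthenolide positive control wells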
# An asterisk follows results filed as active; ? = inconclusive; . = no result shown. A selection: hits, their analogues and other compounds. The true share with any hit is near 2.9%.
SMILES,Wnt bcat act,N-glyco inh,TRPM1 prom inh,NSD2 inh,PfHsp90 set2,MITF TRPM1 HTS
Cc1ccc(N2C(=O)C3C4C=CC(CNC(=S)Nc5ccc(Cl)cc5)(O4)C3C2=O)cc1 (stereo not given),-2,-2,-14,3,105*,17
Cc1ccc(N2C(=O)c3cccc4c([N+](=O)[O-])ccc(c34)C2=O)c2cccnc12,41*,?,74*,.,-34,-74
O=C(CNc1cccc(F)c1)N1CCc2ccccc2C1,36*,0,-75,-4,8,?
CCOC(=O)COc1ccccc1/C=C\[N+](=O)[O-],.,4,97*,.,55,-98
Cc1ccc(Nc2ccc(N)cc2S(=O)(=O)O)cc1,-2,3,10,15,-5,-9
CCN1CCc2c(sc(NC(=O)c3ccc(S(=O)(=O)N4CCCCCC4)cc3)c2C(=O)NC)C1,1,-6,67*,0,0,-66
CCOC(=O)c1c(C)[nH]c(C(=O)COC(=O)C2(C)CC2(Cl)Cl)c1C (stereo not given),50*,-1,-84,-1,.,78
O=C1CCC(c2ccccc2)c2ccccc21 (stereo not given),52*,-1,.,-2,.,.
Cc1ccc(NC(=O)c2nnn(CC(=O)Nc3ccc4c(c3)OCO4)c2N)cc1C,2,0,-14,-3,5,6
CC(=O)Nc1cccc(-c2csc(Nc3ncccn3)n2)c1,44*,.,.,-5,.,.
CC(=O)c1ccc(NC(=S)N2CCC(Cc3ccccc3)CC2)cc1,40*,-3,-2,0,1,8
CC1CCCC(C)N1CCCNC(=O)c1cc2c(s1)-c1ccccc1OC2 (stereo not given),0,2,61*,-10,-2,-61
CCCCN(C)CC(O)Cn1cc(/C=C/C(=O)c2cccs2)c2ccccc21 (stereo not given),.,?,90*,-9,-72,-90
CCOC(=O)C1=C(O)/C(=C/c2cn(CC(=O)NCC3CCCO3)c3ccccc23)SC1=Nc1ccc(C)cc1 (stereo not given),.,-3,88*,.,-13,-88
COc1cccc(Nc2nc(C(N)CCc3ccccc3)cs2)n1 (stereo not given),-2,-1,.,8,.,.
O=S(=O)(Nc1nc2ccccc2nc1N1CCc2ccccc2C1)c1ccc(Cl)cc1,41*,-12,-7,2,-2,6
COc1ccc(C(=O)OCC(=O)c2c[nH]c3ccccc23)c(OC)c1,36*,-1,-67,-1,.,69
CCOc1ccc(NC(=O)c2cnccn2)cc1,12,-11,-23,4,7,22
CCOC(=O)c1ccccc1NC(=O)COC(=O)c1c(CC)noc1C,-2,-3,-3,-1,.,4
COc1ccc2cc(C(N)=O)c(=Nc3ccccc3)oc2c1,?,-14,-101,0,0,102*
COc1ccc(/C=N/N=C2/SCC(=O)N2Cc2ccccc2)cc1,56*,-4,-91,-1,0,.
Cc1ccccc1CN1CCN(C(=O)[C@H]2O[C@@H](n3cnc(C(N)=O)n3)[C@H](O)[C@@H]2O)CC1,-3,.,.,.,.,.
CC(=O)c1c(C)[nH]c(C(=O)Nc2cc(S(=O)(=O)N3CCCCC3)ccc2C)c1C,6,9,-6,0,-8,5
COc1ccc(-c2cc(C(=O)NCCc3ccc(S(N)(=O)=O)cc3)c3ccccc3n2)cc1,0,-1,-24,5,.,22
Cc1ccc(C2=CSC3=NS(=O)(=O)CCN23)cc1,-3,2,4,-2,3,-4
SMILES,Wnt bcat act,N-glyco inh,TRPM1 prom inh,NSD2 inh,PfHsp90 set2,MITF TRPM1 HTS
Cc1ccc(Nc2nc(-c3ccncc3)cs2)cc1,43*,-14,-94,-1,-49,88*
O=C(NC(=S)NCc1ccccc1)c1ccc(Br)o1,0,2,-9,0,11,7
CCOc1ccc(C(N)=O)cc1OC,-1,1,2,-1,-12,-1
Cc1c(C(=O)Nc2ccc3c(c2)CCC3)cccc1[N+](=O)[O-],15,0,-90,-1,-15,92*
Cc1cc(C)c2nc(C)cc(N/N=C/c3ccc(O)cc3)c2c1,-7,-21,86*,0,-1,.
Cc1ccc(S(=O)(=O)NC2=C(N3CCN(c4ccccc4F)CC3)C(=O)c3ccccc3C2=O)cc1,0,-1,5,6,-14,-6
CC1CCCCN1C(=O)c1cc(-c2ccc3c(c2)OCO3)on1 (stereo not given),36*,-11,-135,4,0,139*
O=C(COC(=O)c1nc(Cl)ccc1Cl)NC1CCCCC1,0,1,-2,-3,10,-2
CCCCCCCCOC(=O)c1cc([N+](=O)[O-])c(Sc2ncnc3nc[nH]c23)c([N+](=O)[O-])c1,4,?,43,4,107*,.
CCN(N=O)c1ccc(C=C2C=Cc3ccccc32)cc1,41*,-12,-91,.,-42,97*
O=C(NC1CC1)C1CCN(C2CCN(C(=O)c3c(F)cccc3Cl)CC2)CC1,-1,2,6,1,-14,-8
CCCCc1nnn2c1C1c3cc(-c4cccnc4)ccc3CCN1C(=O)C2 (stereo not given),-2,.,.,.,.,.
O=[N+]([O-])c1cc(Br)c(Nc2ccccc2)c([N+](=O)[O-])c1,-14,17,39,14,120*,-37
CCOc1ccc2nc(N3C(=O)CNC3=S)sc2c1,51*,-7,-18,-1,8,.
O=C(N/N=C/c1ccc([N+](=O)[O-])s1)c1ccncc1,0,7,?,-2,2,-56
C=CCN=C1NC(c2cccc(C(F)(F)F)c2)C(C(=O)OC)=C(C)N1Cc1ccccc1C(F)(F)F (stereo not given),-3,.,.,.,.,.
COc1ccc(/[N+]([O-])=C/c2ccco2)cc1,46*,1,-84,.,5,89*
C=CCn1cccc(C(=O)Nc2ccc(Cl)cc2)c1=O,15,-4,-80,-6,-32,82*
Clc1cc(Cl)cc(CN2CCN(c3ncc(Cc4ccccc4)cn3)CC2)c1,-2,.,.,.,.,.
CC(=O)OC1CCC2(C)C3CCC4(C)C(C(C)=O)CCC4C3CC3OC32C1 (stereo not given),-2,-2,12,0,.,-10
COc1ccc(C(=O)OCC(=O)N(C)C2CCS(=O)(=O)C2)cc1Br (stereo not given),1,2,-7,7,7,6
Nc1ccccc1SC1CC(=O)N(c2ccc(Cl)c(Cl)c2)C1=O (stereo not given),1,1,11,-2,-6,-13
CC(C)CN(C(=O)COC(=O)C12CC3CC(CC(C3)C1)C2)c1c(N)n(Cc2ccccc2)c(=O)[nH]c1=O,-1,6,88*,-3,11,-88
Cc1ccc(C(=O)Nc2cnc3ccccc3c2)cc1,-24,-20,84*,.,10,-84
Cc1ccc(-c2c3c(=O)n(C)c(=O)n(C)c3cn2Cc2cccnc2)cc1,.,3,6,-1,13,-3

# High-throughput results (PubChem BioAssay)
